From PubChem BioAssay
Active and inactive are the calls of the source.

What was measured:
[1] = system: PRMT1 (protein arginine N-methyltransferase 1); assay: PRMT1 binders on small-molecule microarrays, primary screen, biochemical, small-molecule microarray, 635 nm fluorescence (AID 1088); conditions: small-molecule microarray binding, higher = more signal;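 note: binding of Prmt1 protein to compounds spotted on small-molecule microarray slides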
[2] = yeast growth modulation, basal conditions, primary screen, YJM789 clinical isolate, OD600, 24 h (AID 1089);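 note: growth of clinical yeast isolate S. cerevisiae YJM 789 seeded 1000 cells per well; test concentration not given here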; conditions: S. cerevisiae YJM789 growth, higher = more signal, called active from +8 up or from −8 down
[3] = fission yeast growth modulation, primary screen, strain 972, OD600, 24 h, no modulator (AID 1090);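 note: basal condition with compound alone and no growth modifier present; test concentration not given here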; conditions: S. pombe 972 growth, higher = more signal, called active from +8 up or from −8 down
[4] = S. cerevisiae growth modulation with rapamycin, primary screen, strain BY4716, OD600, 96 h (AID 1091); conditions: higher = more signal, called active from +8 up or from −8 down; note: test concentration not given here
[5] = biological target: Torsin-1A-interacting protein 2 (Homo sapiens) (UniProt Q8NFQ8); assay: LULL1 binders on small-molecule microarray, primary screen, cell lysate, human LULL1 lysate, 635/667 nm fluorescence (AID 1092); conditions: hLULL1 lysate binding, 635 nm fluorescence, higher = more signal;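 note: probe is lysate of COS7 cells overexpressing human LULL1; score merges per-feature 667 nm fluorescence with signal-to-noise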
Torsin-1A-interacting protein 2 (Homo sapiens), sequence (Q8NFQ8 whole entry, looked up): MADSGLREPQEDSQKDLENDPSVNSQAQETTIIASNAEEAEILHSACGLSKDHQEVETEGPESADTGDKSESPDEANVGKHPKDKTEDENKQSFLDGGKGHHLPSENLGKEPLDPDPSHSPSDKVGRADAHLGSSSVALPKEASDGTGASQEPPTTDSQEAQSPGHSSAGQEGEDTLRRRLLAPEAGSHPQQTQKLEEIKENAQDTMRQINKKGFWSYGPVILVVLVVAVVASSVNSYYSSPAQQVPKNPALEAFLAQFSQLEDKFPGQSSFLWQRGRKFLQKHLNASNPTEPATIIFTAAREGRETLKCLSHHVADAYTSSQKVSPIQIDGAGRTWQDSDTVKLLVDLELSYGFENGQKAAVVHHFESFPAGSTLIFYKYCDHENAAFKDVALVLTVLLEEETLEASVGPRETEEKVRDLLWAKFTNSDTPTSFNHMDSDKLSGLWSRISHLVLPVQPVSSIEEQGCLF

[6] = E. coli growth modulation, two-sided OD650, primary screen, E. coli filamentation project, strain DRC41, 24 h (AID 1093); conditions: OD650, 24 h, higher = more signal, called active from +8 up or from −8 down;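 note: MC1000 strain lacking acrAB efflux and sulA so SOS filamentation is blocked; test concentration not given here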
[7] = small-molecule microarray binders of probe aLefty2, primary screen, biochemical, biotinylated probe, 635/667 nm fluorescence (AID 1094); conditions: higher = more signal;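 note: score merges spot fluorescence near 667 nm with spot signal-to-noise ratio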
[8] = system: Noggin (protein binding on small-molecule microarray); assay: Noggin binders on small-molecule microarray, primary screen, biochemical, 635/667 nm fluorescence (AID 1095); conditions: 635 nm fluorescence, higher = more signal;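 note: score merges 667 nm feature fluorescence with signal to noise over triplicate slides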
[9] = biological target: Neurogenic locus notch homolog protein 3 (Homo sapiens) (UniProt Q9UM47); assay: NOTCH3 binders on small-molecule microarray, primary screen, biochemical, 635/667 nm fluorescence (AID 1096); conditions: NOTCH3 binding, 635 nm fluorescence, higher = more signal
Neurogenic locus notch homolog protein 3 (Homo sapiens), sequence (Q9UM47 whole entry, looked up): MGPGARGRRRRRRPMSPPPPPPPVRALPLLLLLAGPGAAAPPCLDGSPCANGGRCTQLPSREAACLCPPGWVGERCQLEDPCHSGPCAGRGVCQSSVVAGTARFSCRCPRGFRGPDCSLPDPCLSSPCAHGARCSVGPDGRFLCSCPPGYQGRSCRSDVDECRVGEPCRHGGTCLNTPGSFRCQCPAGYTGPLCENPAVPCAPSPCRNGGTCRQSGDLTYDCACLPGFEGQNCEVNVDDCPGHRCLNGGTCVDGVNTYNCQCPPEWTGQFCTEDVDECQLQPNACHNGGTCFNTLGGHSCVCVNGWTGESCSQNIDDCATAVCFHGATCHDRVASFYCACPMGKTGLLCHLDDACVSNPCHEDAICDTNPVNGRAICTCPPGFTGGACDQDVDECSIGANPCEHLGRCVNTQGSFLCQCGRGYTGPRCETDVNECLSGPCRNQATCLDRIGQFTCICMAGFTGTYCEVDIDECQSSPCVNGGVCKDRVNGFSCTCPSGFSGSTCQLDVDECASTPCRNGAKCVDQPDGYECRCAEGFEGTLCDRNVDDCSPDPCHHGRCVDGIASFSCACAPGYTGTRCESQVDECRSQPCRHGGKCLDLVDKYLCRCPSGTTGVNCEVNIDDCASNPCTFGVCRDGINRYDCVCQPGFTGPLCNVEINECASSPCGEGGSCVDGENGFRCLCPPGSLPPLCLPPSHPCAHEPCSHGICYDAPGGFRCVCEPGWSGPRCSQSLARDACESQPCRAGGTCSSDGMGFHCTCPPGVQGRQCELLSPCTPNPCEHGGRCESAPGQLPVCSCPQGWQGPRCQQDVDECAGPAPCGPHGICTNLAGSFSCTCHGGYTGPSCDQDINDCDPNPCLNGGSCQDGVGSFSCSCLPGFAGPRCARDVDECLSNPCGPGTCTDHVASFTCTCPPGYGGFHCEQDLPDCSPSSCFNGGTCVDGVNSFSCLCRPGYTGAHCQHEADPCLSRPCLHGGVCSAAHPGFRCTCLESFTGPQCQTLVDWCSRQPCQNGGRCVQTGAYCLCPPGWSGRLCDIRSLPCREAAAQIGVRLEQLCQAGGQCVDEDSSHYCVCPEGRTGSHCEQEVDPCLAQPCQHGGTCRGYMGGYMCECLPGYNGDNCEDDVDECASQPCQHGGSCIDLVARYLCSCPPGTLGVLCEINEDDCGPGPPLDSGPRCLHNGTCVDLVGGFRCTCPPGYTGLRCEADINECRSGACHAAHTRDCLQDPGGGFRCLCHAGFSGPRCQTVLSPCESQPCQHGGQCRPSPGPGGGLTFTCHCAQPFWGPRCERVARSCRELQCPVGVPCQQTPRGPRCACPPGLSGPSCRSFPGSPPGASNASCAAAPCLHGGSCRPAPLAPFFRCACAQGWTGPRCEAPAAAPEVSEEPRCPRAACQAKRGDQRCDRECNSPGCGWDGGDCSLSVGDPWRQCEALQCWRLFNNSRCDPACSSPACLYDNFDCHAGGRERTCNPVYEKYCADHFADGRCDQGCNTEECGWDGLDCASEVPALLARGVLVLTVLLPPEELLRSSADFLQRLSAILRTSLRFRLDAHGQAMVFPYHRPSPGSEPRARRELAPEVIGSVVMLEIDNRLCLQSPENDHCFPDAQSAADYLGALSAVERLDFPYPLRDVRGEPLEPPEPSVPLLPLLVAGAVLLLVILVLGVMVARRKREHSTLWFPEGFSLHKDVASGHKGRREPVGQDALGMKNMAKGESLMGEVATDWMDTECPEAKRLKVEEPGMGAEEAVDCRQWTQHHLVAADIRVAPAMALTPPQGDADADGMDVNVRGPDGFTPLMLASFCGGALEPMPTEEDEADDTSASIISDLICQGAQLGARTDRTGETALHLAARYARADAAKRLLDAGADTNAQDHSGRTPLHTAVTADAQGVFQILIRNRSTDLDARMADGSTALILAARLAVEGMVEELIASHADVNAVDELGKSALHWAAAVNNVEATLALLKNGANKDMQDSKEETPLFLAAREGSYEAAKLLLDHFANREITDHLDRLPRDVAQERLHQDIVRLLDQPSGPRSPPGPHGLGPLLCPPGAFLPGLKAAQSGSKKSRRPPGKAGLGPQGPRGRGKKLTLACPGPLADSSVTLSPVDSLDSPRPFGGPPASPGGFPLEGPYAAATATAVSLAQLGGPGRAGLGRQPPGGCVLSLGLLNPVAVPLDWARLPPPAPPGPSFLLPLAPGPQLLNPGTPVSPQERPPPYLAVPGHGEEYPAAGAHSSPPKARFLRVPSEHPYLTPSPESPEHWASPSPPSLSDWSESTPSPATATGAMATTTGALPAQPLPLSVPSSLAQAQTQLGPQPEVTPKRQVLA

[10] = small-molecule microarray binders of probe aEGFR, primary screen, biochemical, biotinylated probe, 635/667 nm fluorescence (AID 1097); conditions: higher = more signal;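 note: probe is a biotinylated anti-EGFR antibody binding compounds printed on slides; score combines fluorescence near 667 nm and signal to noise of each spot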
[11] = system: Plasmodium falciparum Sir2 (PF13_0152, Sir2A); assay: pfSir2 binders on small-molecule microarrays, primary screen, biochemical, small-molecule microarray, 635 nm fluorescence (AID 1098); conditions: small-molecule microarray binding, fluorescence 635 nm; higher = more signal;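 note: score merges spot fluorescence intensity with its signal-to-noise ratio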
[12] = small-molecule microarray binders of probe aDKK1, primary screen, biochemical, biotinylated probe, 635/667 nm fluorescence (AID 1099); conditions: higher = more signal;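 note: score merges 667nm spot fluorescence with signal to noise across triplicate slides; reference of the scale not given here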
[13] = small-molecule microarray binders of probe aCHRDL2, primary screen, biochemical, biotinylated probe, 635/667 nm fluorescence (AID 1100); conditions: higher = more signal
[14] = splicing luciferase reporter signal modulators, primary screen, spliceosome inhibition project, cell-based, HEK293, splice +/- reporter (AID 1101); conditions: luminescence, 24 h, higher = more signal, called active from +8 up or from −8 down;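 note: HEK293 cells carrying a splicing-competent luciferase reporter gene; test concentration not given here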
[15] = biological target: Fibroblast growth factor 10 (Homo sapiens) (UniProt O15520); assay: FGF10 binders on small-molecule microarrays, primary screen, biochemical, small-molecule microarray, 635 nm fluorescence (AID 1102); conditions: FGF10 binding, fluorescence 635 nm, higher = more signal
Fibroblast growth factor 10 (Homo sapiens), sequence (O15520 whole entry, looked up): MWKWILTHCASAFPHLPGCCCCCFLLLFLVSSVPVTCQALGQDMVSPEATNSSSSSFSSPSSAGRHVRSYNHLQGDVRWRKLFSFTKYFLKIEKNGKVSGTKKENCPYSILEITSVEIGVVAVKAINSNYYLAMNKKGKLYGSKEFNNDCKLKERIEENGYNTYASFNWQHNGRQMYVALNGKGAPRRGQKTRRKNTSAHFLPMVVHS

[16] = system: glycogen synthase kinase-3 (GSK3A per assay name; protocol says GSK3B); assay: GSK3 binders on small-molecule microarrays, primary screen, biochemical, small-molecule microarray, 635 nm fluorescence, GSK3A (AID 1103); conditions: small-molecule microarray binding, fluorescence 635 nm; higher = more signal; note: the record names both GSK3A and GSK3B
[17] = biological target: Epidermal growth factor receptor (Homo sapiens) (UniProt P00533); assay: EGFR binders on small-molecule microarrays, primary screen, biochemical, small-molecule microarray, 635 nm fluorescence (AID 1104); conditions: EGFR binding, higher = more signal;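 note: score merges 667 nm emission intensity with spot signal to noise over triplicate slides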
Epidermal growth factor receptor (Homo sapiens), sequence (P00533 whole entry, looked up): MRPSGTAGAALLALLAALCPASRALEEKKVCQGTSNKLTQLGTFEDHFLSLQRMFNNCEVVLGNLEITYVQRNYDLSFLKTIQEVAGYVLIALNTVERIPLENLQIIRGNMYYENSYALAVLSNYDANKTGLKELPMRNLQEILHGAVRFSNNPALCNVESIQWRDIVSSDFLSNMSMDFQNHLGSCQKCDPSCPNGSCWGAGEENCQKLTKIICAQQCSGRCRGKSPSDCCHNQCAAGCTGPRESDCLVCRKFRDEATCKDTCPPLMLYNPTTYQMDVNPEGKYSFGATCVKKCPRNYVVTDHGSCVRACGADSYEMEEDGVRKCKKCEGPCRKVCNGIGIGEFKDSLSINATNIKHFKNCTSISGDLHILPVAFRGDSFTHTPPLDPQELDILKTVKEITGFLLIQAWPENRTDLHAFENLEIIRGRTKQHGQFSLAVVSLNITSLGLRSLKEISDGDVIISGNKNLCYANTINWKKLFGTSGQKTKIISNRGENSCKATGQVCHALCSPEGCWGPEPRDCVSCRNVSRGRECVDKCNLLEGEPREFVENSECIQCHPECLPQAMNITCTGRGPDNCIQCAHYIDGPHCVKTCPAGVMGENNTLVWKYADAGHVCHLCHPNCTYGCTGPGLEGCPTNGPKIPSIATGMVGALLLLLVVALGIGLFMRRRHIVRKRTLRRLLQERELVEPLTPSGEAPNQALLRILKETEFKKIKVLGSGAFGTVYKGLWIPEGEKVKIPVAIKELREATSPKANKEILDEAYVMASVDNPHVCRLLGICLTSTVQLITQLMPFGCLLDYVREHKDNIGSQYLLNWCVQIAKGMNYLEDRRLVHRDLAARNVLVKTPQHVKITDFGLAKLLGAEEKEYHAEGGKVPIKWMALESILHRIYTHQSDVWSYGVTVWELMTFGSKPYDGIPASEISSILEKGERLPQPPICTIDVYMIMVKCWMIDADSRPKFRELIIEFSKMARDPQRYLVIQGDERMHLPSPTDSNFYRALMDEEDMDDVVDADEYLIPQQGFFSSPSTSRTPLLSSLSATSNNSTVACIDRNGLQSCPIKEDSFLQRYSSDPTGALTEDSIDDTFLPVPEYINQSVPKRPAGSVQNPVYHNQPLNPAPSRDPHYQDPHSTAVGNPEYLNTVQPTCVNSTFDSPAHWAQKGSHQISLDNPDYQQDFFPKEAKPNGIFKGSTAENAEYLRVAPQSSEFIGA

[18] = biological target: Follistatin-related protein 3 (Homo sapiens) (UniProt O95633); assay: FSTL3 binders on small-molecule microarrays, primary screen, biochemical, small-molecule microarray, 635 nm fluorescence (AID 1105); conditions: FSTL3 binding, higher = more signal;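 note: score merges emission near 667 nm and signal to noise per printed spot across three slides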
Follistatin-related protein 3 (Homo sapiens), sequence (O95633 whole entry, looked up): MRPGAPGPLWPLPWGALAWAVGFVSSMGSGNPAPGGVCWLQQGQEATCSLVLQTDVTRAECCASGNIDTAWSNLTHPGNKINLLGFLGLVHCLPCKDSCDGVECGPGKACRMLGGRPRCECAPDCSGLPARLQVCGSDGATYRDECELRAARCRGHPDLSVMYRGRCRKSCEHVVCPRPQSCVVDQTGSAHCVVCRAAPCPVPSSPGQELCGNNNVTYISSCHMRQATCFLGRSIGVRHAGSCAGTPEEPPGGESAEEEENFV

[19] = biological target: Dickkopf-related protein 1 (Homo sapiens) (UniProt O94907); assay: DKK1 binders on small-molecule microarrays, primary screen, biochemical, small-molecule microarray, 635 nm fluorescence scan (AID 1106); conditions: DKK1 binding, higher = more signal;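 note: score merges emission near 667 nm with signal to noise over three replicate slides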
Dickkopf-related protein 1 (Homo sapiens), sequence (O94907 whole entry, looked up): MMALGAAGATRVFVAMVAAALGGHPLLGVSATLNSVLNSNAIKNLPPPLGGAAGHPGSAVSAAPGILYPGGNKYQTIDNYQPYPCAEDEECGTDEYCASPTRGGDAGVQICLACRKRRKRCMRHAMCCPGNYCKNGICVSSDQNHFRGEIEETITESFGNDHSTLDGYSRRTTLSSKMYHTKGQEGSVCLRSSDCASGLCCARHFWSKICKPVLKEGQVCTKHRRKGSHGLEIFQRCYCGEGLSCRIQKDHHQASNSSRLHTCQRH

[20] = system: Inhibin beta A chain (activin A); assay: INHBA (activin A) binders on microarrays, primary screen, biochemical, small-molecule microarray, 635 nm fluorescence scan (AID 1107); conditions: small-molecule microarray binding, higher = more signal;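 note: mouse activin A protein probed at 4.33 µg/mL on printed slides; score merges bound-protein fluorescence near 667 nm with spot signal-to-noise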

O=C1[C@H]2C=C(Br)[C@H](C[C@@H]2OCCOCCO)[C@@]12CO2
composite z-score [1]: -0.223 | z-score [2]: 0.85 (inactive) | z-score [3]: 0.397 (inactive) | z-score [4]: 1.19 (inactive) | composite z-score [5]: 0.0385 | z-score [6]: -0.922 (inactive) | composite z-score [7]: -0.111 | composite z-score [8]: 0.595 | composite z-score [9]: 0.235 | composite z-score [10]: 0.0974 | composite z-score [11]: 0.146 | composite z-score [12]: -0.119 | composite z-score [13]: -0.115 | z-score [14]: 0.651 (inactive) | composite z-score [15]: 0.527 | composite z-score [16]: 0.144 | composite z-score [17]: 0.475 | composite z-score [18]: 0.118 | composite z-score [19]: 0.18 | composite z-score [20]: 1.02

COC(=O)[C@@]1(Cc2ccccc2)[C@H]2c3cc(C(=O)N(C)C)n(Cc4cc(F)c(F)c(F)c4)c3C[C@H]2CN1C(=O)c1ccccc1
composite z-score [1]: 0.664 | z-score [2]: 0.103 (inactive) | z-score [3]: 1.52 (inactive) | z-score [4]: 0.405 (inactive) | composite z-score [5]: 3.22 | z-score [6]: -0.832 (inactive) | composite z-score [7]: 0.461 | composite z-score [8]: 0.137 | composite z-score [9]: 1.04 | composite z-score [10]: 0.218 | composite z-score [11]: 1.47 | composite z-score [12]: 0.375 | composite z-score [13]: 1.22 | z-score [14]: -3.26 (inactive) | composite z-score [15]: 0.86 | composite z-score [16]: -0.629 | composite z-score [17]: 0.0296 | composite z-score [18]: 0.521 | composite z-score [19]: -0.818 | composite z-score [20]: 0.748

CCCC[C@H]1OB(O)C[C@H]2C1=C(C)Cn1c(=O)n(-c3ccccc3)c(=O)n12
composite z-score [1]: 0.414 | z-score [2]: 0.585 (inactive) | z-score [3]: 1.19 (inactive) | z-score [4]: 0.261 (inactive) | composite z-score [5]: 0.262 | z-score [6]: -0.314 (inactive) | composite z-score [7]: -0.119 | composite z-score [8]: 0.688 | composite z-score [9]: 0.37 | composite z-score [10]: -0.113 | composite z-score [11]: 0.161 | composite z-score [12]: -0.291 | composite z-score [13]: -0.67 | z-score [14]: -0.293 (inactive) | composite z-score [15]: 0.49 | composite z-score [16]: 0.37 | composite z-score [17]: 0.512 | composite z-score [18]: 0.662 | composite z-score [19]: 0.779 | composite z-score [20]: 0.255

C=CCC(OC(C)=O)[C@@H]1[C@@H](N(Cc2ccc(-c3cccc(C(F)(F)F)c3)o2)C(=O)c2ccc(C)cc2)c2cc(OCCCO)ccc2N1C(=O)c1ccc2ccccc2n1 (stereo not given in full)
composite z-score [1]: -0.0077 | z-score [2]: -0.269 (inactive) | z-score [3]: -0.546 (inactive) | z-score [4]: 0.28 (inactive) | composite z-score [5]: 0.42 | z-score [6]: 1.44 (inactive) | composite z-score [7]: -0.0286 | composite z-score [8]: 0.605 | composite z-score [9]: 0.309 | composite z-score [10]: -0.147 | composite z-score [11]: 0.273 | composite z-score [12]: -0.164 | composite z-score [13]: 0.253 | z-score [14]: 0.168 (inactive) | composite z-score [15]: 0.453 | composite z-score [16]: -0.124 | composite z-score [17]: -0.0487 | composite z-score [18]: 0.483 | composite z-score [19]: 0.381 | composite z-score [20]: 1.4

CCCCC(=C=CC[C@H](O)c1ccccc1OCCO)C[C@H](O)c1cc(Cl)cc(Cl)c1O
composite z-score [1]: 1.1 | z-score [2]: 0.906 (inactive) | z-score [3]: -1.33 (inactive) | z-score [4]: 0.32 (inactive) | composite z-score [5]: 1.3 | z-score [6]: -0.144 (inactive) | composite z-score [7]: -0.118 | composite z-score [8]: 0.453 | composite z-score [9]: 0.224 | composite z-score [10]: -0.163 | composite z-score [11]: 1.26 | composite z-score [12]: 0.0947 | composite z-score [13]: 0.0444 | z-score [14]: 0.23 (inactive) | composite z-score [15]: 0.345 | composite z-score [16]: 0.24 | composite z-score [17]: -0.619 | composite z-score [18]: 0.179 | composite z-score [19]: -0.429 | composite z-score [20]: 0.796

CCN(CC)c1ccc(N2CC=CC34O[C@@H]5/C=C\CCCOC(=O)C5[C@H]3C(=O)N(CCCO)[C@@H]4C2=O)cc1 (stereo not given in full)
composite z-score [1]: 1.42 | z-score [2]: -1.14 (inactive) | z-score [3]: -0.249 (inactive) | z-score [4]: -0.511 (inactive) | composite z-score [5]: 3.65 | z-score [6]: -0.204 (inactive) | composite z-score [7]: -0.158 | composite z-score [8]: -1.03 | composite z-score [9]: -0.21 | composite z-score [10]: -0.287 | composite z-score [11]: 1.47 | composite z-score [12]: -0.136 | composite z-score [13]: 0.808 | z-score [14]: 0.821 (inactive) | composite z-score [15]: -1.04 | composite z-score [16]: -0.422 | composite z-score [17]: -1.48 | composite z-score [18]: -0.88 | composite z-score [19]: -1.75 | composite z-score [20]: -0.222

[N-]=[N+]=NCc1ccccc1C[C@]1(C(=O)N2CCOCC2)N=C(c2ccc(OCCCO)cc2)O[C@H]1c1ccccc1
composite z-score [1]: 1.46 | z-score [2]: -0.432 (inactive) | z-score [3]: -9.19 (active) | z-score [4]: 31.6 (active) | composite z-score [5]: 2.33 | z-score [6]: 1.33 (inactive) | composite z-score [7]: -0.162 | composite z-score [8]: 1.15 | composite z-score [9]: 0.673 | composite z-score [10]: -0.0509 | composite z-score [11]: 0.947 | composite z-score [12]: 0.102 | composite z-score [13]: 0.904 | z-score [14]: -1.18 (inactive) | composite z-score [15]: 1.39 | composite z-score [16]: 0.551 | composite z-score [17]: -0.458 | composite z-score [18]: 0.223 | composite z-score [19]: -0.774 | composite z-score [20]: 0.275

C=CCN1Cc2ccccc2C[C@]2(N=C(c3ccc(OCCCO)cc3)O[C@@H]2c2ccccc2)C1=O
composite z-score [1]: 1.56 | z-score [2]: -6.17 (inactive) | z-score [3]: -9.52 (active) | z-score [4]: 0.272 (inactive) | composite z-score [5]: 3.27 | z-score [6]: 1.49 (inactive) | composite z-score [7]: 0.129 | composite z-score [8]: 0.824 | composite z-score [9]: 1.07 | composite z-score [10]: -0.0455 | composite z-score [11]: 0.761 | composite z-score [12]: -0.0119 | composite z-score [13]: 0.311 | z-score [14]: -1.44 (inactive) | composite z-score [15]: 1.08 | composite z-score [16]: 1.29 | composite z-score [17]: 0.734 | composite z-score [18]: 1.25 | composite z-score [19]: 0.838 | composite z-score [20]: 1.31

CCOC(=O)C[C@H]1[C@H](OC(=O)c2ccc(C(=O)c3ccccc3)cc2)[C@@H](NC(=O)c2ccc3ccccc3n2)c2cc(OCCCO)ccc2N1C(=O)c1ccc2ccccc2n1
composite z-score [1]: 0.424 | z-score [2]: 0.179 (inactive) | z-score [3]: 0.0242 (inactive) | z-score [4]: 0.418 (inactive) | composite z-score [5]: 1.34 | z-score [6]: 1.12 (inactive) | composite z-score [7]: 0.109 | composite z-score [8]: 0.192 | composite z-score [9]: 0.486 | composite z-score [10]: 0.0746 | composite z-score [11]: 0.143 | composite z-score [12]: 0.492 | composite z-score [13]: 0.661 | z-score [14]: -0.679 (inactive) | composite z-score [15]: 0.418 | composite z-score [16]: 0.232 | composite z-score [17]: 0.703 | composite z-score [18]: 0.154 | composite z-score [19]: 0.0952 | composite z-score [20]: 0.41

COc1ccc([Si](C)(C)[C@@H]2[C@@H](CCn3cc([C@H](O)c4ccccc4)nn3)O[C@]3(C(=O)N(C)c4ccccc43)[C@H]2C)cc1
composite z-score [1]: 0.384 | z-score [2]: -0.842 (inactive) | z-score [3]: 0.324 (inactive) | z-score [4]: -0.112 (inactive) | composite z-score [5]: 1.96 | z-score [6]: -0.036 (inactive) | composite z-score [7]: -0.166 | composite z-score [8]: -0.133 | composite z-score [9]: -0.0523 | composite z-score [10]: -0.0828 | composite z-score [11]: 0.839 | composite z-score [12]: -0.202 | composite z-score [13]: 0.28 | z-score [14]: 0.0848 (inactive) | composite z-score [15]: 0.0782 | composite z-score [16]: 0.11 | composite z-score [17]: 0.0033 | composite z-score [18]: -0.291 | composite z-score [19]: 0.0052 | composite z-score [20]: 0.283
